In PubChem BioAssay (Tox21):
“And” between values parts separate entries of the source, which are not always exact repeats. Equal values may be shown once. Results filed as inconclusive are left out. A number with no mark means an inactive call. The source made the active and inactive calls. Calls come from the whole dose curve; as a rule, active = well fitted cell-killing curve with a large enough effect in the repeat runs; inconclusive = weak or mixed curves, or effect the other way; inactive = no such curve, though single readings can be large or run the other way.

Assay: qHTS assay to identify small molecule antagonists of the progesterone receptor (PR) signaling pathway - cell viability counter screen (AID 1346798); note: nearly all actives have a fitted effect of over 50% in size
Settings: PR-UAS-bla HEK293T viability, CellTiter-Glo luminescence, 16 h; series mostly up to 92.4 µM; activity change, negative = cytotoxicity: at the top concentration
Description: National Center for Advancing Translational Sciences [NCATS]
NIH Chemical Genomics Center [NCGC]
U.S. Environmental Protection Agency [EPA]
National Institutes of Environmental Health Sciences [NIEHS]
National Toxicology Program [NTP]
U.S. Food and Drug Administration [FDA]
Progesterone receptor (PR), a nuclear hormone receptor, plays an important role in development, metabolic homeostasis and reproduction. It is activated by the steroid hormone progesterone. Endocrine disrupting chemicals (EDCs) and their interactions with steroid hormone receptors like PR causes disruption of normal endocrine function. To identify the compounds that inhibit PR signaling, a PR-UAS-bla GripTite cell line i.e. PR-UAS-bla HEK293T (Invitrogen, Carlsbad, CA, USA) containing a beta-lactamase reporter gene under the control of an UAS response element was used to screen Tox21 10K compound library. The cytotoxicity of the Tox21 compound library against the PR-bla cell line was tested in parallel by measuring the cell viability using CellTiter-Glo assay in the same wells.
Tox21 Assay Protocol Summary:
PR-UAS-bla HEK293T cells were dispensed at 3,000 cells/4 uL of assay medium containing 2% charcoal stripped FBS per well into black wall/clear-bottom 1536-well plates using a Multidrop Combi (ThermoFisher Scientific, Waltham, MA) dispenser. After the assay plates were incubated at a 37C and 5% CO2 for 4 hr, 23 nL of compounds dissolved in DMSO, positive controls or DMSO only was transferred to the assay plate by a Pintool station (Kalypsys, San Diego, CA), followed by addition of 1 uL of R5020 in assay medium using a Flying Reagent Dispenser (FRD, Aurora Discovery, San Diego, CA). The plates were incubated at 37C and 5% CO2 for 16 hr. Then 1 uL of LiveBLAzer B/G FRET substrate was added using a Flying Reagent Dispenser, the plates were incubated at room temperature for 2 hours, and fluorescence intensity was measured by an Envision plate reader (PerkinElmer, Shelton, CT). For cell viability readout that measures cytotoxicity, 4 uL/well of CellTiter-Glo reagent was added into the assay plates using a FRD. After 30 min incubation at room temperature, the luminescence intensity in the plates was measured using a ViewLux (PerkinElmer) plate reader.
% is set by controls: 0 for no effect and ±100 for the full control effect; potency is the fitted concentration of half-maximal effect.

Row | SMILES | activity change, negative = cytotoxicity | Potency
1 | CCC(C)(Oc1ccc(C2(c3ccc(OC(C)(CC)C(=O)O)cc3)CCCCC2)cc1)C(=O)O (stereo not given) | 9.54% [at 42.5 µM] | 
2 | CC(=O)C1=C(C)[C@@H]2C[C@@]3(C1)[C@H](C)CC[C@H]3C2(C)C |  | inactive
3 | O=C(Oc1ccccc1)c1ccccc1O |  | inactive
4 | Cc1cccc([N+](=O)[O-])c1C(=O)O | 0.184% | 
5 | O=C(O)CCc1ccccc1 | -11.1% | 
6 | N[C@@H]1CONC1=O | 6.38% [at 42.5 µM] | 
7 | CCCCCCCCCCCCc1ccccc1O |  | 38.6 µM (active)
8 | CCCCOCCOC(=O)c1ccccc1C(=O)OCCOCCCC | 9.55% | 
9 | Nc1cc(S(=O)(=O)O)cc2cc(S(=O)(=O)O)cc(O)c12 | 2.15% | 
10 | O=C(O)Cn1cnnn1 | -1.43% [at 42.5 µM] | 
11 | CC(COc1ccccc1)N(CCCl)Cc1ccccc1 (stereo not given) |  | inactive
12 | CCn1c2ccccc2c2cc(N)ccc21 |  | inactive
13 | CCCCC/C=C/CC1CC(=O)OC1=O (stereo not given) | 1.04% | 
14 | CCCCCC(=O)O[C@]1(C(C)=O)CC[C@H]2[C@@H]3CCC4=CC(=O)CC[C@]4(C)[C@H]3CC[C@@]21C |  | 43 µM (active) and 33.5 µM (active)
15 | CC(=O)CC(=O)Nc1ccc2[nH]c(=O)[nH]c2c1 | -0.428% | 
16 | CO[Si](OC)(OC)c1ccccc1 | 8.7% | 
17 | CC(C)(C)NC(=O)[C@@H]1CN(Cc2cccnc2)CCN1C[C@@H](O)C[C@@H](Cc1ccccc1)C(=O)N[C@H]1c2ccccc2C[C@H]1O |  | inactive
18 | C=CS(=O)(=O)O | 1.71% | 
19 | NC(N)=Nc1nc(CSCC/C(N)=N/S(N)(=O)=O)cs1 |  | inactive
20 | NC(N)=NC(=O)Cc1c(Cl)cccc1Cl | -21.7% [at 42.5 µM] | 

Row | SMILES | activity change, negative = cytotoxicity | Potency
21 | Cc1cccc(O)c1C | -22.8% | 
22 | OCCN1CCNCC1 |  | inactive
23 | CC(C)(C)NCC(O)c1cc(O)cc(O)c1 (stereo not given) | -9.86% [at 42.5 µM] | 
24 | CCCCCCCCCCCCCCCCCl | -2.11% [at 18.9 µM] | 
25 | CC1COc2c(N3CCN(C)CC3)c(F)cc3c(=O)c(C(=O)O)cn1c23 (stereo not given) | 7.22% [at 42.5 µM] | 
26 | CCn1cc(C(=O)O)c(=O)c2cc(F)c(N3CCNC(C)C3)c(F)c21 (stereo not given) | 3.17% [at 42.5 µM] | 
27 | CC(=O)OCC1=C(C(=O)O)N2C(=O)[C@@H](NC(=O)Cc3cccs3)[C@H]2SC1 | 2.21% [at 42.5 µM] | 
28 | c1ccc2cc3c(ccc4ccccc43)cc2c1 |  | inactive
29 | Cc1scc2c1N(C(=O)CN1CCN(C)CC1)c1ccccc1NC2=O | 9.43% [at 42.5 µM] | 
30 | CCCC(=O)c1ccccc1 | -23.3% | 
31 | Nc1ccc2cc3ccccc3cc2c1 | -10.1% | 
32 | COc1ccc(CCN2CCC(Nc3nc4ccccc4n3Cc3ccc(F)cc3)CC2)cc1 |  | 17.6 µM (active) and 23.7 µM (active)
33 | O=C(Nc1ccccc1SSc1ccccc1NC(=O)c1ccccc1)c1ccccc1 |  | inactive
34 | Cc1cc(OCCOCC[N+](C)(C)Cc2ccccc2)ccc1C(C)(C)CC(C)(C)C |  | 54.2 µM (active) and 26.6 µM (active)
35 | CC[C@@H](N)CO | 6.57% | 
36 | CCN(CC)C(=O)Nc1ccc(OCC(O)CNC(C)(C)C)c(C(C)=O)c1 (stereo not given) | -23.5% [at 42.5 µM] | 
37 | CCC(CO)(CO)COCC(CC)(CO)CO | 4.56% | 
38 | CN(C)c1ccc2nc3ccc(=[N+](C)C)cc-3sc2c1 |  | inactive
39 | CC(C(O)c1ccc(O)cc1)N1CCC(Cc2ccccc2)CC1 (stereo not given) | -8.06% [at 42.5 µM] | 
40 | CC[C@H]1CN2CCc3cc(OC)c(OC)cc3[C@@H]2C[C@@H]1C[C@H]1NCCc2cc(OC)c(OC)cc21 | -21.3% [at 42.5 µM] | 
